“And” between values parts separate entries of the source, which are not always exact repeats. Identical values can stand only once. Results filed as inconclusive are left out. Some structures have more than one record in an assay (separate samples or runs), and their calls can disagree. The source made the active and inactive calls. Unless noted, the call rests on the fitted dose curve; in most records, active means well fitted curve in the direction sought with a large enough effect in the repeat runs; inconclusive means weak or mixed curves; inactive means no such curve, though single readings can be large; an effect the other way counts as inactive or inconclusive.
Tests used:
[1] = qHTS assay to identify small molecule agonists of the hypoxia (HIF-1) signaling pathway - cell viability counter screen (AID 1224844; calls by dose curve; further: nearly all actives have a fitted effect of over 50% in size; further: potency means the concentration at half of the fitted maximal effect)
Procedure, shortened: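 Multiplexed with the HRE beta-lactamase assay, this viability read used CellTiter-Glo luminescence (30 min, RT) on HRE-bla ME-180 cells treated 17 hrs with compounds in 0.5% dialyzed FBS medium.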

[2] = qHTS assay to identify small molecule agonists of H2AX (AID 1224845; active means well fitted activation curve with a large enough effect in the signal ratio in the repeat runs, not every such curve was filed as active; the % refers to the signal ratio; further: potency means the concentration at half of the fitted maximal effect)
Procedure, shortened: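 Wild-type CHO-K1 cells plated overnight, then exposed 3 hr at 37C to compounds at 15 concentrations (0.76% DMSO). Lysed, then HTRF anti-pH2AX(S139)-cryptate/anti-H2AX-d2 detection after 24 hr at room temperature; emissions 665 and 620 nm.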

[3] = qHTS assay to identify small molecule agonists of H2AX - cell viability counter screen (AID 1224847; calls by dose curve; further: nearly all actives have a fitted effect of over 30% in size; further: potency means the concentration at half of the fitted maximal effect)
Procedure, shortened: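 Wild-type CHO-K1 cells (10% FBS medium) were plated overnight at 37C, exposed to compounds at 15 concentrations for 3 hr at 37C (0.76% DMSO final), and viability was read as CellTiter-Glo luminescence after 30 min at room temperature.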

[4] = qHTS RealTime-Glo MT Cell Viability Assay in HEK293 cells - 32 hour (AID 1224868); further: nearly all actives have a fitted effect of over 50% in size; further: potency means the concentration at half of the fitted maximal effect
Procedure, shortened: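 Homogeneous bioluminescent viability format in HEK293 cells (600 cells/well). Following 5 h at 37 C/5% CO2, 23 nL compound was pintooled; the signal was measured repeatedly during 40 h incubation.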

[5] = A CellTox Green Cytotoxicity Assay to monitor cytotoxicity in HEK293 cells - 0 hour (AID 1224869); further: nearly all actives have a fitted effect of over 50% in size
Procedure, shortened: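 Seeding of HEK293 cells together with cytotoxicity dye preceded a 5 h incubation at 37 C/5% CO2. Test compounds in DMSO were then added and fluorescence monitored across 40 h.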

[6] = qHTS RealTime-Glo MT Cell Viability Assay in HepG2 cells - 40 hour (AID 1224870); further: nearly all actives have a fitted effect of over 50% in size; further: potency means the concentration at half of the fitted maximal effect
Procedure, shortened: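 HepG2 cells mixed with RealTime-Glo MT reagents (NanoLuc plus cell-permeant prosubstrate) were seeded at 600 cells/well, incubated 5 h at 37 C/5% CO2, then pinned with compounds in DMSO; nonlytic luminescence tracked viability during 40 h treatment.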

[7] = qHTS RealTime-Glo MT Cell Viability Assay in HepG2 cells - 24 hour (AID 1224867); further: nearly all actives have a fitted effect of over 50% in size; further: potency means the concentration at half of the fitted maximal effect
Procedure, shortened: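 Cell number in HepG2 cultures estimated from NanoLuc luminescence generated by metabolic reduction of a prosubstrate by living cells. The homogeneous, nonlytic format allowed repeated reads at 0, 8, 16, 24, 32 and 40 h of compound exposure.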

[8] = qHTS assay to identify small molecule antagonists of the estrogen related receptor (ERR) signaling pathway from Tox21 library (AID 1224848); further: nearly all actives have a fitted effect of over 50% in size; further: potency means the concentration at half of the fitted maximal effect
Procedure, shortened: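 Cells: ERR line, 2,000/well; 6 h preincubation 37 C/5% CO2. Cpd in DMSO via pin tool; 18 h, 37 C. ONE-Glo, 30 min RT, luminescence.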

[9] = qHTS assay to identify small molecule agonists of the estrogen related receptor (ERR) signaling pathway from Tox21 library (AID 1224849; calls by dose curve; further: nearly all actives have a fitted effect of over 15% in size); settings: ERR reporter cell line, ONE-Glo luciferase, 18 h
Procedure, shortened: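 Six hours post-seeding at 37 C/5% CO2, ERR cells receive DMSO-solubilised compounds; after 18 h at 37 C, ONE-Glo reagent is applied and luminescence recorded.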
On the % scale 0 is the no-effect control and ±100 the full control effect.

CC(C)(C)CC(C)(C)c1ccc(O)cc1
49 µM (active) and inactive: Potency [6]
inactive: Potency [4] | Potency [5]
38.9 µM (active) and inactive: Potency [1]
active: Potency [2] 89.8 µM | Potency [3] 4.5 µM and 39.1 µM

O=C(CCl)CCl
active: Potency [1] 21.9 µM | Potency [2] 104 µM | Potency [4] 18 µM and 19.5 µM
inactive: Potency [3] | Potency [7] | Potency [5] | Potency [6]

COc1ccc2c(c1OC)C(=O)O[C@H]2[C@@H]1c2cc3c(cc2CCN1C)OCO3
inactive: Potency [1] | Potency [2] | Potency [3] | Potency [7] | Potency [4] | Potency [5] | Potency [6]

O=C(O)C(O)C(O)C(=O)O (centres undefined)
inactive: Potency [1] | Potency [2] | Potency [3] | Potency [7] | Potency [4] | Potency [5] | Potency [6]

CCC(C)(C)O
inactive: Potency [1] | Potency [2] | Potency [3] | Potency [7] | Potency [4] | Potency [5] | Potency [6]

CCCC[N+]1(C)[C@@H]2CC(OC(=O)[C@H](CO)c3ccccc3)C[C@H]1[C@@H]1O[C@@H]12 (some centres undefined)
inactive: Potency [1] | Potency [2] | Potency [3] | Potency [7] | Potency [4] | Potency [5] | Potency [6]

CCCCCCCCn1sccc1=O
active: Potency [1] 4.91 µM and 3.63 µM | Potency [3] 50.6 µM and 26.5 µM | Potency [8] 17.3 µM and 9.05 µM | Potency [4] 11 µM and 12.9 µM | Potency [6] 43.7 µM and 14.5 µM
inactive: Potency [2] | activity change, positive = activation ([9]; at 92.4 µM (top of the series)) -82.6% and -70% | Potency [5]

C[CH2][Hg][S]c1ccccc1C(=O)O
active: Potency [1] 616 nM and 1.9 µM | Potency [2] 4.01 µM | Potency [3] 17.9 µM and 24.7 µM | Potency [7] 2.19 µM and 2.13 µM | Potency [4] 977 nM and 1.07 µM | Potency [6] 2.19 µM and 2.39 µM
inactive and 16.8 µM (active): Potency [8]
inactive: activity change, positive = activation ([9]; at 42.5 µM (top of the series)) -75.4% | activity change, positive = activation ([9]; at 92.4 µM (top of the series)) -77.1% | Potency [5]

CCC1(CCC(C)C)C(=O)NC(=O)NC1=O
inactive: Potency [1] | Potency [2] | Potency [3] | Potency [7] | Potency [4] | Potency [5] | Potency [6]

COC1CC(=C(c2cccs2)c2cccs2)C[N+](C)(C)C1 (centres undefined)
inactive: Potency [1] | Potency [2] | Potency [3] | Potency [7] | Potency [4] | Potency [5] | Potency [6]

CN1CC[C@]23c4c5ccc(O)c4O[C@H]2[C@@H](O)CC[C@H]3[C@H]1C5
inactive: Potency [1] | Potency [2] | Potency [3] | Potency [7] | Potency [4] | Potency [5] | Potency [6]

CCCCC#N
inactive: Potency [1] | Potency [2] | Potency [3] | Potency [7] | Potency [4] | Potency [5] | Potency [6]

Cc1ncc(C[n+]2csc(CCO)c2C)c(N)n1
inactive: Potency [1] | Potency [2] | Potency [3] | Potency [4] | Potency [5] | Potency [6]

Cc1cccc(C)c1NC1=NCCCS1
inactive: Potency [1] | Potency [2] | Potency [3] | Potency [8] | activity change, positive = activation ([9]; at 42.5 µM (top of the series)) 4.81% | Potency [7] | Potency [4] | Potency [5] | Potency [6]

COC1=CC(=O)O[C@@H](/C=C/c2ccc3c(c2)OCO3)C1
inactive: Potency [1] | Potency [2] | Potency [3] | activity change, positive = activation ([9]; at 92.4 µM (top of the series)) -47.8% | Potency [7] | Potency [4] | Potency [5] | Potency [6]
active: Potency [8] 20.8 µM

CCCCCCCCCCCCCCCl
inactive: Potency [1] | Potency [2] | Potency [3] | Potency [7] | Potency [4] | Potency [5] | Potency [6]

Nc1cc(Cl)cc(C(=O)O)c1Cl
inactive: Potency [1] | Potency [2] | Potency [3] | Potency [8] | activity change, positive = activation ([9]; at 92.4 µM (top of the series)) 4.39% and 3.97% | Potency [7] | Potency [4] | Potency [5] | Potency [6]

O=C1CC[C@@]2(O)[C@H]3Cc4ccc(O)c5c4[C@@]2(CCN3CC2CC2)[C@H]1O5
inactive: Potency [1] | Potency [2] | Potency [3] | Potency [7] | Potency [4] | Potency [5] | Potency [6]

Source: PubChem BioAssay (Tox21)
